# Laboratory results reported in the supplement of paper PMC8728848.
# Only a selection was taken, and the strongest signals are over-represented in it overall.
# B1: PX9937J-pdi-523-26-523 (Parabacteroides distasonis) (protein)
# chain: EPVSSISDANYWKSPDLFKAFNIGLHGLLRSQSSYNIFVLGEPRSDIYGDQPFGGEATQGVERFSYNTINAEFTGISNFANFYTTLNQINLMIRRTNETDLLGEAEKNYYLGQAYGLRAYIYFHLLRSWGDVIITTEPTLGSELDISHLDKAASPASEVMDLIKKDIDASEKAFGGDYSYKQGKCYWSKPATLMLKGEVYLWSGRQMGGGTGDYTVAKTALQDLQQNGNLKLQEKFTDVFSFNNKENSEMIFALHSGKEDDFMMWRDYNWRNNMVPQREYMAGYCDETGTPFLEIPGYNLQGLMRYQVKKDHYLKSFREGDTRLKGTLKAVYKKHEDGTLEYIAPIQYKFQGTTLEGSNERSWYDDYPIYRYADALLLLAEAKALLGEDPSTEINAVRERAYGSEYFNAHKNEVAYPNDKGSFYNDNPFEAGDENVMEAILKERLREFFFEGKRWYDLRRFGKDYVLKYTTAQESRLLWPINEGALTNNPALKQTPGY
# Key:
# Assay in all cases: glycan array binding signal (z-score within array); higher = stronger binding
# Details in all cases: glycan notation: IUPAC condensed, linker removed
# [1] = target: Fuc(a1-2)Gal(b1-3)GlcNAc(b1-3)[Fuc(a1-2)Gal(b1-3)GlcNAc(b1-6)]GalNAc
# How it was run: (§1)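 From the Consortium for Functional Glycomics database, 3228 arrays were curated, keeping only those whose protein sequence was available. Binding is given as a within-array Z-score averaged across arrays sharing a protein sequence and across linkers. Negative Z-scores can be read as non-binding.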
# Fuc(a1-2)Gal(b1-4)Glc6S = target: Fuc(a1-2)Gal(b1-4)Glc6S
# How it was run: as §1
# [2] = target: Fuc(a1-2)Gal(b1-4)GlcNAc(b1-2)Man(a1-3)[Fuc(a1-2)Gal(b1-4)GlcNAc(b1-2)Man(a1-6)]Man(b1-4)GlcNAc(b1-4)[Fuc(a1-6)]GlcNAc
# How it was run: as §1
# [3] = target: Fuc(a1-2)[Gal(a1-3)]Gal(b1-3)GalNAc
# How it was run: as §1
# [4] = target: Fuc(a1-2)[Gal(a1-3)]Gal(b1-4)GlcNAc(b1-3)[Fuc(a1-2)[Gal(a1-3)]Gal(b1-4)GlcNAc(b1-6)]GalNAc
# How it was run: as §1
# [5] = target: Fuc(a1-2)[GalNAc(a1-3)]Gal(b1-4)GlcNAc(b1-3)Gal(b1-4)GlcNAc(b1-3)Gal(b1-4)GlcNAc
# How it was run: as §1
# [6] = target: Fuc(a1-3)[Gal(b1-4)]Glc6S
# How it was run: as §1
# [7] = target: Fuc(a1-3)[Gal(b1-4)]GlcNAc(b1-6)GalNAc
# How it was run: as §1
# [8] = target: Fuc(a1-3)[Gal(b1-4)]GlcNAc6S
# How it was run: as §1
# Gal(a1-2)Gal = target: Gal(a1-2)Gal
# How it was run: as §1
# Gal(a1-4)Gal(b1-4)Glc = target: Gal(a1-4)Gal(b1-4)Glc
# How it was run: as §1
# [9] = target: Gal(a1-4)Gal(b1-4)GlcNAc(b1-2)Man(a1-3)[Gal(a1-4)Gal(b1-4)GlcNAc(b1-2)Man(a1-6)]Man(b1-4)GlcNAc(b1-4)GlcNAc
# How it was run: as §1
# [10] = target: Gal(b1-3)GlcNAc(b1-2)Man(a1-3)[Gal(b1-3)GlcNAc(b1-2)Man(a1-6)]Man(b1-4)GlcNAc(b1-4)GlcNAc
# How it was run: as §1
# [11] = target: Gal(b1-3)GlcNAc(b1-3)Gal(b1-4)GlcNAc(b1-2)Man(a1-3)[Gal(b1-3)GlcNAc(b1-3)Gal(b1-4)GlcNAc(b1-2)Man(a1-6)]Man(b1-4)GlcNAc(b1-4)GlcNAc
# How it was run: as §1
# [12] = target: Gal(b1-3)GlcNAc(b1-3)Gal(b1-4)GlcNAc(b1-6)[Gal(b1-3)GlcNAc(b1-3)]Gal(b1-4)Glc
# How it was run: as §1
# [13] = target: Gal(b1-3)GlcNAc(b1-3)Gal(b1-4)[Fuc(a1-3)]GlcNAc(b1-6)[Gal(b1-3)GlcNAc(b1-3)]Gal(b1-4)Glc
# How it was run: as §1
# [14] = target: Gal(b1-3)GlcNAc(b1-3)GalNAc
# How it was run: as §1
# [15] = target: Gal(b1-3)GlcNAc(b1-6)Gal(b1-4)GlcNAc
# How it was run: as §1
# [16] = target: Gal(b1-3)[Fuc(a1-4)]GlcNAc(b1-3)Gal(b1-4)[Fuc(a1-3)]GlcNAc
# How it was run: as §1
# Gal(b1-4)GlcNAc = target: Gal(b1-4)GlcNAc
# How it was run: as §1
# [17] = target: Gal(b1-4)GlcNAc(b1-3)Gal(b1-4)GlcNAc
# How it was run: as §1
# [18] = target: Gal(b1-4)GlcNAc(b1-3)Gal(b1-4)GlcNAc(b1-2)[Gal(b1-4)GlcNAc(b1-3)Gal(b1-4)GlcNAc(b1-6)]Man(a1-6)[Gal(b1-4)GlcNAc(b1-3)Gal(b1-4)GlcNAc(b1-2)Man(a1-3)]Man(b1-4)GlcNAc(b1-4)GlcNAc
# How it was run: as §1
# [19] = target: Gal(b1-4)GlcNAc(b1-3)Gal(b1-4)GlcNAc(b1-3)Gal(b1-4)GlcNAc(b1-3)Gal(b1-4)GlcNAc(b1-2)Man(a1-3)[Gal(b1-4)GlcNAc(b1-3)Gal(b1-4)GlcNAc(b1-3)Gal(b1-4)GlcNAc(b1-3)Gal(b1-4)GlcNAc(b1-2)Man(a1-6)]Man(b1-4)GlcNAc(b1-4)[Fuc(a1-6)]GlcNAc
# How it was run: as §1
# [20] = target: Gal(b1-4)GlcNAc(b1-3)Gal(b1-4)GlcNAc(b1-3)Gal(b1-4)GlcNAc(b1-3)Gal(b1-4)GlcNAc(b1-3)Gal(b1-4)GlcNAc(b1-3)Gal(b1-4)GlcNAc(b1-2)Man(a1-3)[Gal(b1-4)GlcNAc(b1-3)Gal(b1-4)GlcNAc(b1-3)Gal(b1-4)GlcNAc(b1-3)Gal(b1-4)GlcNAc(b1-3)Gal(b1-4)GlcNAc(b1-3)Gal(b1-4)GlcNAc(b1-2)Man(a1-6)]Man(b1-4)GlcNAc(b1-4)GlcNAc
# How it was run: as §1
# [21] = target: Gal(b1-4)GlcNAc(b1-3)Gal(b1-4)GlcNAc(b1-3)GalNAc
# How it was run: as §1
# [22] = target: Gal(b1-4)GlcNAc(b1-3)GalNAc
# How it was run: as §1
# [23] = target: Gal(b1-4)GlcNAc(b1-3)[Gal(b1-4)GlcNAc(b1-6)]Gal(b1-4)GlcNAc
# How it was run: as §1
# [24] = target: Gal(b1-4)GlcNAc(b1-6)[Gal(b1-4)GlcNAc(b1-3)]GalNAc
# How it was run: as §1
binder,measurement,setting,value
B1,glycan array binding signal (z-score),[1],-0.127
same,glycan array binding signal (z-score),Fuc(a1-2)Gal(b1-4)Glc6S,-0.759
same,glycan array binding signal (z-score),[2],0.953
same,glycan array binding signal (z-score),[3],-0.16
same,glycan array binding signal (z-score),[4],-0.426
same,glycan array binding signal (z-score),[5],-0.377
same,glycan array binding signal (z-score),[6],-0.103
same,glycan array binding signal (z-score),[7],-0.093
same,glycan array binding signal (z-score),[8],5.71
same,glycan array binding signal (z-score),Gal(a1-2)Gal,-0.363
same,glycan array binding signal (z-score),Gal(a1-4)Gal(b1-4)Glc,0.596
same,glycan array binding signal (z-score),[9],2.9
same,glycan array binding signal (z-score),[10],-0.12
same,glycan array binding signal (z-score),[11],3.05
same,glycan array binding signal (z-score),[12],0.461
same,glycan array binding signal (z-score),[13],-0.698
same,glycan array binding signal (z-score),[14],-0.708
same,glycan array binding signal (z-score),[15],-0.374
same,glycan array binding signal (z-score),[16],-0.34
same,glycan array binding signal (z-score),Gal(b1-4)GlcNAc,0.078
same,glycan array binding signal (z-score),[17],-0.225
same,glycan array binding signal (z-score),[18],10.4
same,glycan array binding signal (z-score),[19],0.026
same,glycan array binding signal (z-score),[20],8.6
same,glycan array binding signal (z-score),[21],6.57
same,glycan array binding signal (z-score),[22],-0.086
same,glycan array binding signal (z-score),[23],-0.21
same,glycan array binding signal (z-score),[24],-0.149
